Screening data (PubChem)
ADAM10 inh – inhibitors of human ADAM10 | AID 720582 | inhibition, % at 7 µM | recombinant ADAM10, EDANS/DABCYL FRET peptide cleavage, 3 h | O14672 | 370,000 tested, 0.62% active;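 active = inhibition above a per-campaign cutoff equal to the mean of compounds falling between control-based bounds plus 3 SD, cut at about 20% in these data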;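 also: 0% = DMSO wells while the 100% control is not disclosed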
HGIII-sPLA2 inh – Blocks human group III sPLA2 activity | inhibition, % at 12.2 µM | Q9NZ20 | QFRET BODIPY PC-A2 liposome hydrolysis, fluorescence | 370,000 tested, 0.56% active;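 active = inhibition above mean plus 3 SD of compounds lying within the high and low control bounds, cut at about 19% in these data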;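 also: 0% = median of test compound wells and 100% = no enzyme DMSO wells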
Target sequence (Q9NZ20 whole entry, looked up): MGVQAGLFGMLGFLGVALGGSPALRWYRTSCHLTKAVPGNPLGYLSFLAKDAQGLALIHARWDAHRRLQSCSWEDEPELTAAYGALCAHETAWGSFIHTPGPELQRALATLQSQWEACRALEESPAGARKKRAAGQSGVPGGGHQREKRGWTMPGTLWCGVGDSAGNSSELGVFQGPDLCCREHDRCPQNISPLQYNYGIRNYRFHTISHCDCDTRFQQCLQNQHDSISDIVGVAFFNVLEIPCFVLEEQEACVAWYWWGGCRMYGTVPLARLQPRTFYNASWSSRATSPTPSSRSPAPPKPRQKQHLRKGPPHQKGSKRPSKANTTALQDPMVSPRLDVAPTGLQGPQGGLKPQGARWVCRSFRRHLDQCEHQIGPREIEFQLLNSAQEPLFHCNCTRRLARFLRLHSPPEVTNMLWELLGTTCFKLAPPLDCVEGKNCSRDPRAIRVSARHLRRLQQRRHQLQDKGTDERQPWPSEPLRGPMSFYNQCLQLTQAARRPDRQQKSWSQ
KLK7 zymogen act – activates the human kallikrein-7 zymogen | purified proKLK7, EDANS-DABCYL substrate fluorescence; 100% is mature enzyme control, 0% vehicle | activation, % at 7 µM | 370,000 tested, 0.9% active;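 active = activation above the mean of all tested compounds plus 3 SD, computed per campaign excluding outliers beyond control limits, cut at about 13% in these data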
PLC-gamma1 inh – PLC-gamma1 (human) inhibition, primary screen | P19174 | purified PLC-gamma1, fluorogenic substrate, fluorescence | inhibition, % at 12.2 µM | 370,000 tested, 0.84% active; in the data active = inhibition above about 9.5%
PLCb3 inh – PLC-beta3 (human) inhibition, primary screen. Q01970. Purified PLC-beta3, fluorogenic substrate, fluorescence. inhibition, % at 12.2 µM. 370,000 tested, 0.18% active; in the data active = inhibition above about 11%;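 also: 0% = median of compound wells on plate and 100% = full blocker control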
ADAM17 inh – ADAM17 inhibition, QFRET primary screen | inhibition, % at 6.95 µM | AID 720648 | 370,000 tested, 0.83% active | recombinant ADAM17, EDANS/DABCYL FRET peptide cleavage | P78536;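 active = inhibition above the mean of compounds lying between control limits plus 3 SD, set per campaign, cut at about 8.5% in these data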;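 also: 0% = DMSO-only wells as the low control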
ADAM10 confirm – human ADAM10 inhibition, confirmation; ADAM10 QFRET peptide cleavage, EDANS fluorescence; 2,100 tested, 1% active; AID 743208; inhibition, % at 6.95 µM; shares compounds with ADAM10 inh;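 active = inhibition above about 20% chosen separately for each screening run, limit read from the data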;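 also: 0% = DMSO wells and 100% = marimastat wells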
ADAM17 ctr – inhibits human ADAM17 in ADAM10 exosite counter-screen. shares compounds with ADAM10 inh. ADAM17 QFRET peptide cleavage, EDANS fluorescence. inhibition, % at 6.95 µM. 2,100 tested, 0.5% active. AID 743214;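 active = mean triplicate inhibition above the solvent-only control wells' mean plus 3 SD, cut at about 12% in these data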;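 also: 0% = DMSO wells and 100% = marimastat wells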
Starred values were filed as active, the others as inactive. Only some compounds are listed: those with a hit (about 3.4% of all), similar ones and a draw of the others.

What do the screens show for `O=C(NC(NC(=S)Nc1ccc(Cl)c(Cl)c1)C(Cl)(Cl)Cl)c1ccco1` (configuration not stated)?
ADAM10 inh: 28.6*; HGIII-sPLA2 inh: -9.8; KLK7 zymogen act: 2.0; PLC-gamma1 inh: 2.5; PLCb3 inh: 5.6; ADAM17 inh: 8.6; ADAM10 confirm: 3.7; ADAM17 ctr: 1.9

How did Cc1[nH]c2ccccc2c1CC(=O)Nc1ccc(Nc2cccnc2)c(-c2cc(C(F)(F)F)cc(C(F)(F)F)c2)c1 do in these assays?
ADAM10 inh: -34.1; HGIII-sPLA2 inh: -15.9; KLK7 zymogen act: -1.5; PLC-gamma1 inh: -36.9; PLCb3 inh: -45.7; ADAM17 inh: -14.0

What do the screens show for `O=C(NC(Cc1c[nH]c2ccccc12)C(=O)Nc1ccc(F)c([N+](=O)[O-])c1)c1cccs1` (configuration not stated)?
ADAM10 inh: 19.9*; HGIII-sPLA2 inh: -97.3; KLK7 zymogen act: -0.9; PLC-gamma1 inh: 1.4; PLCb3 inh: 1.4; ADAM17 inh: 7.5; ADAM10 confirm: 4.5; ADAM17 ctr: 1.8

How did CCOC(=O)CC[C@@]1(C(=O)OCC)C[C@@H](CC(=O)N2CCOCC2)C(=O)N2CCCC=C21 do in these assays?
ADAM10 inh: 0.8; HGIII-sPLA2 inh: -1.6; KLK7 zymogen act: -0.1; PLC-gamma1 inh: -0.2; PLCb3 inh: 0.9; ADAM17 inh: 1.4

How did COc1ccccc1NCC(O)COc1ccc(C(C)(C)C)cc1 (configuration not stated) do in these assays?
ADAM10 inh: 21.2*; HGIII-sPLA2 inh: 8.9; KLK7 zymogen act: 0.6; PLC-gamma1 inh: -0.3; PLCb3 inh: -0.4; ADAM17 inh: 5.4; ADAM10 confirm: 1.5; ADAM17 ctr: 0.9

What do the screens show for `O=S(=O)(c1ccc(Br)cc1)N1CCCC1c1nc2ccccc2s1` (configuration not stated)?
ADAM10 inh: 10.0; HGIII-sPLA2 inh: -4.9; KLK7 zymogen act: -0.6; PLC-gamma1 inh: 4.7; PLCb3 inh: 0.2; ADAM17 inh: 0.5

How did Nc1ccc(N2CCCCC2)cc1N1CCCCC1 do in these assays?
ADAM10 inh: 1.4; HGIII-sPLA2 inh: 8.2; KLK7 zymogen act: 0.1; PLC-gamma1 inh: -12.1; PLCb3 inh: -9.0; ADAM17 inh: -0.7

How did CCCc1ccc(Oc2cn[nH]c2-c2ccc(O)c(C)c2O)cc1 do in these assays?
ADAM10 inh: 32.1*; HGIII-sPLA2 inh: -43.9; KLK7 zymogen act: -0.5; PLC-gamma1 inh: 0.8; PLCb3 inh: -4.9; ADAM17 inh: 13.8*; ADAM10 confirm: 11.4; ADAM17 ctr: 3.8

What do the screens show for `O=C(NNC(=O)c1cc(-c2cccc(Br)c2)nc2ccccc12)c1csc(N2CCOCC2)n1`?
ADAM10 inh: 21.9*; HGIII-sPLA2 inh: -9.9; KLK7 zymogen act: -0.2; PLC-gamma1 inh: -19.6; PLCb3 inh: -21.5; ADAM17 inh: 6.8; ADAM10 confirm: 9.5; ADAM17 ctr: 2.5

How did O=C1CCC[C@H]2CC3(CC[C@]24CCCN14)OCCO3 do in these assays?
ADAM10 inh: -4.3; HGIII-sPLA2 inh: 0.6; PLC-gamma1 inh: -2.8; PLCb3 inh: 1.3; ADAM17 inh: -4.6

How did Cc1ccc(C)c(S(=O)(=O)N2CCC(c3nc4c(nnn4Cc4ccc5c(c4)OCCO5)c(=O)[nH]3)CC2)c1 do in these assays?
ADAM10 inh: 23.8*; HGIII-sPLA2 inh: -39.6; KLK7 zymogen act: -0.2; PLC-gamma1 inh: 3.0; PLCb3 inh: -5.2; ADAM17 inh: 5.0; ADAM10 confirm: 11.4; ADAM17 ctr: 3.1

Results for CCCOc1ccc(C(C)=O)cc1CC(C(N)=O)C(N)=O ?
ADAM10 inh: 1.3; HGIII-sPLA2 inh: -7.5; KLK7 zymogen act: 0.3; PLC-gamma1 inh: -0.6; PLCb3 inh: 0.7; ADAM17 inh: -2.4

Results for CCCCN=C(N)NC(=O)OCc1ccccc1 ?
ADAM10 inh: -3.6; HGIII-sPLA2 inh: 4.3; KLK7 zymogen act: -0.4; PLC-gamma1 inh: 0.0; PLCb3 inh: 5.9; ADAM17 inh: -2.2

How did CC/C=C\[C@H](O)[C@H](O)C1=C(C)C(=O)[C@]2(O1)C(=O)N[C@@](OC)(C(=O)c1ccccc1)C2O (some centres not stated) do in these assays?
ADAM10 inh: 63.2*; HGIII-sPLA2 inh: -4.5; KLK7 zymogen act: 0.4; PLC-gamma1 inh: -11.8; PLCb3 inh: -16.3; ADAM17 inh: -7.0; ADAM10 confirm: 6.6; ADAM17 ctr: 2.8

How did O=C(Nc1ccccc1C(F)(F)F)OC1CCC12CCC(c1ccccc1)CC2 (configuration not stated) do in these assays?
ADAM10 inh: inactive; HGIII-sPLA2 inh: -1.6; KLK7 zymogen act: 0.1; PLC-gamma1 inh: 0.2; PLCb3 inh: 0.6; ADAM17 inh: 0.4

What do the screens show for `CC1CN(c2oc(-c3cccs3)nc2C#N)CC(C)O1` (configuration not stated)?
ADAM10 inh: inactive; HGIII-sPLA2 inh: 0.9; KLK7 zymogen act: 10.3; PLC-gamma1 inh: -215.7; PLCb3 inh: -275.8; ADAM17 inh: inactive

What do the screens show for `CCOC(=O)[C@]12CCCCC/C=C\1N(Cc1ccc(OC)cc1)C(=O)[C@H]2CC(=O)N1CCN(C(=O)C2CC2)CC1`?
ADAM10 inh: -13.0; HGIII-sPLA2 inh: 7.2; KLK7 zymogen act: 0.9; PLC-gamma1 inh: 0.9; PLCb3 inh: 0.1; ADAM17 inh: -2.0

How did Oc1ccccc1C=Nn1c(-c2ccccc2F)n[nH]c1=S do in these assays?
ADAM10 inh: 1.6; HGIII-sPLA2 inh: 10.6; KLK7 zymogen act: -4.1; PLC-gamma1 inh: -6.9; PLCb3 inh: -8.6; ADAM17 inh: -2.8

How did Fc1ccccc1NC(=S)NNc1ncc(C(F)(F)F)cc1Cl do in these assays?
ADAM10 inh: 20.7*; HGIII-sPLA2 inh: -4.2; KLK7 zymogen act: -0.4; PLC-gamma1 inh: 6.0; PLCb3 inh: -1.7; ADAM17 inh: 5.1; ADAM10 confirm: 1.9; ADAM17 ctr: 1.4

Results for OCC1(Cc2ccccc2F)CCCN(CCc2ccccc2)C1 (configuration not stated) ?
ADAM10 inh: 23.0*; HGIII-sPLA2 inh: -0.8; KLK7 zymogen act: 0.3; PLC-gamma1 inh: 5.3; PLCb3 inh: 6.2; ADAM17 inh: 3.7; ADAM10 confirm: 1.2; ADAM17 ctr: 1.6

What do the screens show for `COc1ccc(CN2C[C@]3(C=C4CCCCC4n4c(=O)n(-c5ccccc5)c(=O)n43)N=C2NC(=O)c2ccccc2)c(OC)c1` (some centres not stated)?
ADAM10 inh: 31.9*; HGIII-sPLA2 inh: -23.1; KLK7 zymogen act: 0.2; PLC-gamma1 inh: -10.0; PLCb3 inh: -12.2; ADAM17 inh: 8.1; ADAM10 confirm: 4.3; ADAM17 ctr: 1.6

Results for O=C(NC(=S)NCc1ccccc1)c1cccc(Cl)c1 ?
ADAM10 inh: 20.5*; HGIII-sPLA2 inh: -1.6; KLK7 zymogen act: -0.3; PLC-gamma1 inh: 4.6; PLCb3 inh: 4.4; ADAM17 inh: 8.3; ADAM10 confirm: 5.6; ADAM17 ctr: 1.5
